Assay outcomes as filed in PubChem BioAssay.
ELG1 DNA repair: blocks ELG1-dependent DNA repair in HEK293T cells; 2.3% of 330,000 active; Potency, µM (top dose mostly 46.1 µM), for the others: at the highest dose activity change, negative = inhibition, hits mostly inhibitors; AID 504467; HEK293T ELG1-luciferase reporter, luminescence, 16 h; DNA damage induced by 5-fluorouridine; also: % is scaled to controls: 0 for no effect and ±100 for the full control effect; nearly all actives have a fitted effect of over 55% in size
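Quantitative HTS, concentration-response format. 2,000 cells/well co-treated with 5-fluorouridine and compound, 16 hr in 5% CO2 at 37 °C; ONE-Glo luminescence read after 30 min.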
NPC1 promoter act: activates the NPC1 promoter | Huh7 NPC1 promoter luciferase reporter, 24 h | Potency, µM (highest dose often 9.22 µM), without a hit: at the highest dose activation, actives largely listed as activators | 2.4% of 320,000 active; also: % of control where 0% means no effect; nearly all actives have a fitted effect of over 60% in size
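NPC1 promoter–luciferase Huh7 cells; 24 h compound; luminescence.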
FLuc counter: counter-screen for miR-21 project: firefly luciferase inhibitors or activators | P08659 | purified FLuc, Km substrates, luminescence inhibition | Potency, µM (top dose mostly 57.5 µM), without a hit: at the top dose activity change, negative = inhibition, usual class: inhibitors | 6.9% of 360,000 active | AID 588342;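 also: plate controls were vehicle for no effect and reference inhibitor for full effect; nearly all actives have a fitted effect of over 55% in size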
Target sequence (P08659 whole entry, looked up): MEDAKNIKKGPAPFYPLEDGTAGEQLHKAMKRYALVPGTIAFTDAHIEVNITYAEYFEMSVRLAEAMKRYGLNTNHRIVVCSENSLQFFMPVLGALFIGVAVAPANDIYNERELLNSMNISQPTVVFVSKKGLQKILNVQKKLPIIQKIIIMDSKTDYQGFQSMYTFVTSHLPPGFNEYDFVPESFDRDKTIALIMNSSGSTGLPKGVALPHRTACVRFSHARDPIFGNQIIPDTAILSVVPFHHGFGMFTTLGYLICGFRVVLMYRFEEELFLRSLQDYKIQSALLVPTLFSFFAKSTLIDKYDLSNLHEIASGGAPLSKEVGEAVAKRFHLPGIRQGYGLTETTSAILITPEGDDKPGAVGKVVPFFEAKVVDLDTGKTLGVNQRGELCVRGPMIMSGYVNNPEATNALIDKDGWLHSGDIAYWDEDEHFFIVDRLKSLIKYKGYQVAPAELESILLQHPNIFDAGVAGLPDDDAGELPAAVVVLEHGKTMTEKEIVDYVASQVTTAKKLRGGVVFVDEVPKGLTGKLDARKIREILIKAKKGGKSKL
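Biochemical qHTS of compounds, final roughly 60 µM downward over six points, against 10 nM purified firefly luciferase using Km concentrations of substrates (10 uM D-luciferin, 10 uM ATP) in Tris acetate pH 7.5 buffer; luminescence output.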
SMN2 splice up: SMN2 splice variant enhancement | HEK293 SMN2-luciferase splicing reporter, luminescence, 30-36 h | 2.8% of 210,000 active | Potency, µM (top dose mostly 46.1 µM), for inactives: at the highest dose activity change, positive = activation, usual class: activators | AID 1458; also: % of control where 0% means no effect; nearly all actives have a fitted effect of over 55% in size
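qHTS luciferase splicing reporter: luminescence rises when SMN2 exon 7 is included in transfected HEK293 cells. Compound exposure lasted 30-36 h at 37C, with 4.5 mM final sodium butyrate as control, followed by a ONE-Glo read.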
Rab9 promoter act: Rab9 promoter activation; 2.8% of 320,000 active; Potency, µM (titrated, usually from 9.22 µM), for inactives: at the highest dose activation, negative = inhibition, usual class: activators; Huh7 Rab9 promoter-luciferase reporter, luminescence, 24 h; AID 485297; also: % of control where 0% means no effect; nearly all actives have a fitted effect of over 60% in size
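Stable Rab9-luc Huh7, 1500 cells/well, 2 h settle; cmpd in DMSO, 24 h, 37 °C/5% CO2; luciferase reagent 10 min RT; luminescence.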
ELG1 genotox: induces genotoxicity in HEK293T cells with luciferase-tagged ELG1 | HEK293T ELG1-luciferase reporter, luminescence, 16 h | Potency, µM (titrated, usually from 46 µM), for the others: at the highest dose activity change, positive = activation, hits mostly activators | 1.3% of 330,000 active; also: % of control where 0% means no effect; nearly all actives have a fitted effect of over 60% in size
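ELG1-luciferase HEK293T cells, 2,000/well; compound pinned in; 16 hr, 37 °C, 5% CO2; ONE-Glo, 30 min RT; luminescence on CCD imager.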
Numbers without * were called inactive; ? = inconclusive; . = not tested or not shown; [ ] = another dose, or the depositor's remark. Most compounds without a hit are left out; they make up all but 9.2% or so of the library. Calls follow the shape of the dose curve; as a rule, active = well fitted curve in the direction sought with a large enough effect; inconclusive = small, poorly fitted or top-dose-only effect, or another doubt; inactive = no such curve, though single readings can be large; an effect the other way counts as inactive or inconclusive. Potency is read from the fitted curve at half-maximal effect.

SMILES	ELG1 DNA repair	NPC1 promoter act	FLuc counter	SMN2 splice up	Rab9 promoter act	ELG1 genotox
CCOC(=O)Cc1ccc(NC(=O)NCc2c(-n3cccc3)sc3c2CCCC3)cc1	.	.	-2.6%	.	.	.
O=C(Nc1ccon1)c1ccc(Cl)s1	-11.4%	12.6%	-2.8%	7.5%	0.0%	-3.7%
COc1ccc([C@]23Cc4ccccc4C(O2)C2=C(CC(C)(C)CC2=O)O3)cc1	.	-1.6%[1.84 µM]	-12.2%[11.5 µM]	.	-1.0%[1.84 µM]	.
NS(=O)(=O)c1ccc(N=Nc2nc3[nH]c(=O)[nH]c(=O)c3[nH]2)cc1	.	.	.	-15.6%[9.22 µM]	.	.
COc1cccc(-c2nn(-c3ccccc3)cc2C(=O)NCC(=O)O)c1	-1.7%	1.4%	9.53µM*	4.0%	-2.2%	-3.7%
S=C(Nc1ccc(Cl)c(Cl)c1)NC1CCCCC1	?	8.7%	?	?	13.0%	-4.0%
N#C/C(=C\c1ccccc1[N+](=O)[O-])C(=O)NCc1ccccc1	1.83µM*	-3.4%	-5.7%	.	1.9%	-2.3%
COc1ccccc1-c1nc2cc3ccccc3cc2nc1-c1ccccc1OC	20.6µM*	3.4%	1.6%	-34.2%	8.4%	-3.3%
Cc1cc(Cl)ccc1NC(=O)CSc1nnc(-c2ccncc2)n1Cc1ccco1	?	-0.1%	0.6%	-14.9%	1.4%	-5.4%
O=C(Nc1nccc(-c2cccs2)n1)c1ccccc1Cl	?	5.9%	-17.4%	-1.8%	18.3%	4.6%
O=C(COC(=O)c1ccc(-c2nnc(-c3ccccc3)o2)cc1)c1ccccc1	?	0.562µM*	4.4%	2.82µM*	0.562µM*	?
Cc1ccc(N/N=C/c2cccnc2)cc1	?	?	16.9µM*	?	?	?
Cn1nc(-c2ccc(Cl)cc2)c2cc(C(=O)N3CCN(C(=O)c4ccco4)CC3)sc21	8.2µM*	7.1%	-11.4%	-2.8%	-4.0%	-6.5%
CC(C)CN(C(=O)c1ccc(F)cc1F)c1c(N)n(CC(C)C)c(=O)[nH]c1=O	4.4%	-2.9%	0.1%	.	-6.8%	8.2%
Cc1ccc(Cl)cc1N1CCN(C(=O)c2cc3c(-c4ccccc4F)nn(C)c3s2)CC1	.	.	-0.4%	-1.8%	.	.
CN(CCC#N)C(=O)COC(=O)c1c2c(nc3ccccc13)/C(=C/c1ccco1)CC2	?	?	10.7µM*	22.4µM*	?	7.8%
Cc1ccc(C(=O)ONc2ccc(N=O)cc2)cc1	13.6%	0.8%	0.0301µM*	-7.7%	-1.1%	-2.6%
COCCNC(=O)c1ccccc1NS(=O)(=O)c1ccc(Br)s1	-10.2%	1.1%	0.3%	-15.4%	-2.4%	1.0%
OCc1cn(-c2ccccc2)nc1-c1cc2ccccc2o1	?	2.51µM*	1.69µM*	7.94µM*	1.26µM*	?
Cc1ccc(-n2nc3ccc(NC(=O)/C=C/c4ccco4)cc3n2)cc1	?	?	?	14.1µM*	?	?
CCCc1cc2c(=O)c(-c3ccc4c(c3)OCCO4)coc2cc1OS(C)(=O)=O	?	?	5.36µM*	?	3.16µM*	0.2%
COc1ccc(CNC(=O)c2cc3cccc(OC)c3oc2=N)cc1	-0.7%	-2.5%	-3.5%	.	4.6%	?
COC(=O)C1=C(CS(=O)(=O)c2ccccc2)NC(=O)NC1c1ccc(O)cc1 (stereo not drawn)	26.1%	1.0%	7.1%	.	-5.7%	0.9%
CC#CCN1C(=O)N[C@@H](c2ccccc2)C(C(=O)OC)=C1C	.	.	.	-0.7%[9.22 µM]	.	.
C(=N\Nc1nc2ccccc2s1)/c1cccs1	?	?	0.849µM*	7.08µM*	1.26µM*	?
SMILES	ELG1 DNA repair	NPC1 promoter act	FLuc counter	SMN2 splice up	Rab9 promoter act	ELG1 genotox
Cc1nc2cc(NC(=O)Nc3cccc([N+](=O)[O-])c3)ccc2n1C	?	0.355µM*	1.9µM*	.	0.708µM*	?
COc1ccc(Oc2nc3c(c(=O)n(C)c(=O)n3C)n2C)cc1	9.2µM*	10.2%	1.0%	.	2.9%	-16.7%
CCN1C(=O)S/C(=C\c2ccc(N3CCOCC3)cc2C)C1=O	?	2µM*	2.69µM*	.	2µM*	?
CC(=O)Nc1ccc(-c2nnc(SCc3ccc(C)cc3)n2C)cc1	-12.8%	-1.7%	5.8%	-20.8%	-0.4%	2.9%
CCOc1ccc(OC(=O)c2c(-c3ccccc3Cl)noc2C)cc1	.	.	1.6%	.	.	.
CN(C)c1cccc(NC(=O)c2ccco2)c1	?	19.0%	-17.5%	25.6%	6.1%	6.4%
CCc1cccc(C)c1NC(=O)c1cn2c3c(ccc(Cl)c3c1=O)OC(C)C2 (stereo not drawn)	.	.	11.3%	.	.	.
COc1ccccc1N(C(=O)CCl)c1cn(C(C)=O)c2ccccc12	11.6µM*	-43.5%	-1.5%	.	-51.8%	-18.5%
O=C(/C=C/c1c(F)cccc1Cl)N1CCc2ccccc2C1	?	21.0%	16.9µM*	.	18.4%	8.4%
CCN1CCN(c2ncc3c(n2)CCN(Cc2ccccc2C)C3)CC1	.	.	-0.8%	.	.	.
O=C1CCC/C(=N\NC(=O)c2ccc(COc3cccc4cccnc34)cc2)C1	?	3.0%	-12.7%	-11.2%	10.5%	-0.8%
Cn1c(=O)c2c(nc(Cl)n2CCOc2ccccc2)n(C)c1=O	9.2µM*	-5.4%	0.2%	.	-11.3%	-12.0%
COc1ccc(N2CCN(c3c(S(=O)(=O)c4ccccc4)cnc4ccc(OC)cc34)CC2)cc1	18.4µM*	-1.0%	3.4%	.	-0.1%	-7.4%
Cc1ccc(S(=O)(=O)CC(=O)c2ccccc2)cc1	12.6%	21.7%	?	-4.8%	26.6%	-0.2%
CN1C(=O)C2(C(C#N)=C(N)N(c3cc(Cl)cc(Cl)c3)C3=C2C(=O)CCC3)c2ccccc21 (stereo not drawn)	10.3µM*	-1.6%	-0.4%	6.4%	-4.3%	-25.9%
Cc1csc(=O)n1CC(=O)OCC(=O)c1c(N)n(CC(C)C)c(=O)n(C)c1=O	?	-2.0%	1.0%	.	-6.3%	-4.4%
COc1ccc(CC(=O)Nc2cc3oc4ccccc4c3cc2OC)cc1	?	?	15.1µM*	14.1µM*	?	15.4%
COc1ccc(C(=O)N2CCC3(CCN(C(=O)Nc4cccc(F)c4)CC3)CC2)cc1	.	.	.	-28.2%	.	.
O=C(Nc1cc(C(F)(F)F)ccc1N1CCOCC1)c1cn2ccccc2n1	-12.9%	0.2%	7.9%	9.8%	6.1%	-1.8%
COc1ccc(/C=N/NC(=O)c2ccccc2O)cc1CSc1ccccn1	11.5%	1.2%	19µM*	2.8%	-9.6%	2.7%
CC(C)(C)c1ccccc1NC(=O)C1=COCCO1	?	-1.0%	2.1%	.	2.4%	6.2%
COc1cc(SC)ccc1C(=O)Nc1c(Cl)cncc1Cl	-11.0%	-0.1%	-2.1%	5.5%	-28.5%	-5.3%
O=C(Nc1ccc(Br)cc1F)c1ncoc1-c1ccco1	.	.	-6.7%	.	.	.
Cc1cc(C)c(NC(=O)CSc2ncc(S(=O)(=O)c3ccc(C(C)(C)C)cc3)c(=O)[nH]2)c(C)c1	.	.	10.7µM*	-12.6%	.	.
